# Screens: PubChem BioAssay, National Center for Advancing Translational Sciences (NCATS)
# Rows were chosen to be rich in hits. Some 19% of all compounds tested hit in one or more screens of this group.
# Giardia kill: Giardia lamblia killing; Giardia lamblia trophozoite viability; activity change, % at 7.66 µM, hits read low; 340,000 compounds, 0.15% hits; in the data active = activity change below about -80%; inconclusive = between about -30% and that limit;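 note: parasites exposed to compound for two days anaerobically before the ATP read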
#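 Viability, read as ATP luminescence: trophozoites at 100 cells/well, compound added, 48 hrs anaerobic at 37 deg C, then 15-30 min room-temperature development before reading.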
# TDP1 cell CPT: DT40-hTDP1 cell growth loss with CPT. chicken DT40 Tdp1-/-;hTDP1 cells + 20 nM CPT, ATP luminescence, 48 h. Potency, µM (series often up to 46.2 µM), most hits filed as inhibitors. 420,000 compounds, 12% hits. AID 686979; note: nearly all actives have a fitted effect of over 55% in size
#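 Cell growth measured by CellTiter-Glo luminescence after a minimum 48 h, 37 C compound exposure with 20 nM CPT in Tdp1-knockout DT40 cells stably expressing hTDP1, seeded 400/well; qHTS titration format.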
# ELG1 DNA repair: ELG1-dependent DNA repair inhibition. HEK293T ELG1-luciferase reporter, luminescence, 16 h; DNA damage induced by 5-fluorouridine. Potency, µM (highest dose often 46.1 µM), hits mostly inhibitors. 330,000 compounds, 2.3% hits. AID 504467; note: nearly all actives have a fitted effect of over 55% in size
#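 Luminescence from the luciferase reporter, measured 30 min after ONE-Glo reagent at room temperature, was the read-out. Beforehand, 2,000 cells per well were exposed for 16 hr at 37 °C to 5-fluorouridine together with compound or vehicle.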
# DT40 TDP1 no CPT: qHTS for Inhibitors of human tyrosyl-DNA phosphodiesterase 1 (TDP1): qHTS in cells in absence of CPT | DT40 Tdp1-/- hTDP1 cells, no CPT, ATP luminescence, 48 h | Potency, µM (highest dose often 46.2 µM), actives largely listed as inhibitors | 420,000 compounds, 15% hits | AID 686978, 2013; note: nearly all actives have a fitted effect of over 55% in size
#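 Chicken DT40 Tdp1-/- cells complemented with human TDP1, screened without camptothecin (DMSO vehicle only), 400 cells/well. Compounds pin-transferred, cells incubated at 37 °C for at least 48 hr. Growth read as ATP-dependent luminescence (CellTiter-Glo, 30 min at RT).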
# IL1B secr inh: inhibitors of inflammasome signaling (IL-1 beta secretion); THP-1 LPS/ATP IL-1B secretion, AlphaLISA, 16 h; hits give low values; activity change, % at 57.5 µM; 360,000 compounds, 4.7% hits; AID 743279; in the data active = activity change below about -50%; inconclusive = mostly about -30% to -49%
#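 THP-1 cells pretreated 1 hr with compounds (up to 57.5 uM final), then stimulated with LPS (250 ng/mL final) plus ATP (1.25 mM final); secreted IL-1B measured by AlphaLISA after 16 hr, decreased signal indicating inhibition.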
# TDP1 block: TDP1 (human) enzyme inhibition; 350,000 compounds, 0.28% hits; recombinant TDP1, AlphaScreen DNA substrate cleavage; AID 485290; Potency, µM (top dose mostly 130 µM), most hits filed as inhibitors; note: nearly all actives have a fitted effect of over 40% in size
# Target sequence (Q9NUW8 whole entry, looked up): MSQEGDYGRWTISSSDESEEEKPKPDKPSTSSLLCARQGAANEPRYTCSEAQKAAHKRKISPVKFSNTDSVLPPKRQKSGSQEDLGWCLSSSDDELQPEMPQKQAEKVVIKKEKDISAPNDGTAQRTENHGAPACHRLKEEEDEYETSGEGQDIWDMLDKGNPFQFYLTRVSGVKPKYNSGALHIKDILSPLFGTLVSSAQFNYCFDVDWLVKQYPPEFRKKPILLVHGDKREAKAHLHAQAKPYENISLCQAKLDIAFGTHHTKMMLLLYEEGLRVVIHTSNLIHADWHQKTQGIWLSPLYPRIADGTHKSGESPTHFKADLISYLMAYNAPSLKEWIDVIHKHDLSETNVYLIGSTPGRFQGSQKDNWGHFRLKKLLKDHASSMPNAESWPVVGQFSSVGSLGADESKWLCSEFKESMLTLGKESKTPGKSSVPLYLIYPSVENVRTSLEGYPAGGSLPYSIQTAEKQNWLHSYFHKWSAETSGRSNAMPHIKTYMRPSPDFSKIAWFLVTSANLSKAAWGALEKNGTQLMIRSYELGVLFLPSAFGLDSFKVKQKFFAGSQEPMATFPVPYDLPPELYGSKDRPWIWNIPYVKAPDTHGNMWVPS
#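 Steps: enzyme plus compound, 15 min RT; add biotin/phosphotyrosine-FITC oligonucleotide (15 nM final), react 5 min; add donor/acceptor beads (10 ug/ml final), 10 min; read AlphaScreen. Tdp1 at 1 nM final.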
# Hits are given with their value; i = inactive; ? = inconclusive; nt = no result shown; [ ] = dose if it differs, or a comment. Unless noted, calls come from the whole dose curve; as a rule, active = well fitted curve in the direction sought with a large enough effect; inconclusive = small, poorly fitted or top-dose-only effect, or another doubt; inactive = no such curve, though single readings can be large; an effect the other way counts as inactive or inconclusive.
SMILES,Giardia kill,TDP1 cell CPT,ELG1 DNA repair,DT40 TDP1 no CPT,IL1B secr inh,TDP1 block
N#CC1c2ccccc2-n2nncc2CN1C(=O)CCc1ccccc1 (stereo not given),i,14.6µM,nt,10.3µM,i,nt
Cc1ccccc1NC(=O)CCl,i,18.4µM,i,23.1µM,-86.3,nt
C[C@H](CO)N1C[C@H](C)[C@@H](CN(C)S(=O)(=O)c2cccs2)Oc2ccc(NC(=O)Nc3ccc4c(c3)OCO4)cc2C1=O,i,20.6µM,?,18.4µM,?,i
O=C(COc1ccc2ccccc2c1)N1CCN(CC2CC3C=CC2C3)CC1 (stereo not given),i,18µM,i,18µM,i,i
CC1CCN(c2ccccc2NC(=O)c2cc3ccccc3o2)CC1,i,?,i,?,i,i
C[C@H](CO)N1C[C@H](C)[C@@H](CN(C)C(=O)c2ccc3c(c2)OCO3)Oc2cc(/C=C/c3ccccc3)ccc2S1(=O)=O,nt,20.6µM,nt,8.2µM,?,nt
CN1C[C@@H](CS(=O)(=O)N(C)C)C[C@@H]2c3cccc4c3c(cn4C)C[C@H]21,nt,nt,nt,nt,nt,i
CNC(=O)Oc1cccc(-c2cn3cc(OC(=O)NC)ccc3n2)c1,i,?,?,21µM,i,i
CCCCCn1c(=O)c(C(=O)NCc2ccccc2Cl)c(O)c2ccccc21,i,?,i,?,i,nt
Cc1ccc(OCC(=O)N2CCN(Cc3ccc4c(c3)OCO4)CC2)cc1C,i,i,i,i,i,i
O=C(c1ccc2c(c1)N(Cc1ccc(F)cc1)CCS2)N1CCC2(CC1)OCCO2,i,?,i,?,-65.0,i
CN(C)P(=O)(NC(=O)c1cccn1C)N(C)C,i,i,i,i,i,i
O=C(Nc1ccc(Cl)c(C(F)(F)F)c1)[C@@H]1CC=C[C@@H]2CCN(Cc3ccccc3)C(=O)[C@@H]21,i,?,nt,?,i,nt
O=C(Nc1ccccc1Cl)OC1CN2CCC1CC2 (stereo not given),i,i,?,?,i,i
Oc1ccc(CCNCc2cc3c(cc2Br)OCO3)cc1,nt,?,nt,29.1µM,?,nt
CC1=C[C@H](O)CC(C)(C)[C@H]1/C=C/C(C)=C/C=C/C(C)=C/C=C/C=C(C)/C=C/C=C(C)/C=C/C1=C(C)C[C@@H](O)CC1(C)C,nt,i,nt,?,nt,nt
CC1=C2CCC3C(CCC4=CC(=O)CCC43C)C2CC1 (stereo not given),i,?,nt,29.1µM,i,nt
CCCNC(=O)N1[C@H]2CC[C@@H]1C(C(=O)OC)=C(c1ccc(Cl)c(C(F)(F)F)c1)C2,i,16µM,i,15µM,i,i
COc1ccc(O)c2c(=O)c3c(OC)cc4c(c3oc12)C1C=COC1O4 (stereo not given),i,1.3µM,i,0.92µM,i,i
Cc1ccc(-n2c(O)c(C=Nc3ccc(S(=O)(=O)N(C)C)cc3)c(=O)[nH]c2=O)cc1,i,i,i,i,i,i
Cc1ccc([C@H]2C[C@@H](O)[C@H](n3cc(COC(=O)c4ccccc4)nn3)CN2CC2CCCCC2)cc1,nt,?,nt,?,i,nt
COc1ccc(OC)c(C(Nc2ccccc2)P(=O)(OC(C)C)OC(C)C)c1 (stereo not given),i,?,?,16µM,i,i
COc1ccc(Cl)cc1C(=O)C1CCCN(CCO)C1 (stereo not given),i,i,i,i,i,nt
CCNC(=O)O/N=C(\C)c1sc(-c2ccccc2)nc1C,i,?,?,?,i,i
C[N+]1([O-])[C@@H]2CC[C@H]1CC(OC(=O)[C@@H](CO)c1ccccc1)C2 (stereo not given in full),nt,nt,nt,nt,nt,i[21 µM]
SMILES,Giardia kill,TDP1 cell CPT,ELG1 DNA repair,DT40 TDP1 no CPT,IL1B secr inh,TDP1 block
O=C(N[C@H]1N=C(c2ccccc2F)c2cccc3c2N(CC3)C1=O)c1cc2ccccc2[nH]1,nt,i,nt,i,nt,nt
CCOc1cc2[nH]c(=S)n(CCCC(=O)N3CCC4(CC3)OCCO4)c(=O)c2cc1OCC,i,i,i,i,i,i
O=c1ccc2cc(O[C@H]3OC(CO)C(O)C(O)C3O)c(O)cc2o1 (stereo not given in full),nt,i,nt,i,nt,i
CC(C)NC(=O)N1Cc2cc(C(=O)NC3CCCCC3)nc(-c3cccc(-c4cccnc4)c3)c2[C@@H]1CCO,nt,11.6µM,nt,10.3µM,?,nt
COP(=S)(OC)Oc1ccc([N+](=O)[O-])cc1,nt,5.8µM,nt,2.9µM,nt,i
COC(=O)C1=C(c2cc3ccccc3o2)C[C@@H]2CC[C@H]1N2C(=O)N1CCC(O)CC1,i,?,nt,23µM,i,nt
COCCOC(=O)C1=C(C)OC(N)=C(C(=O)OC)C12C(=O)Nc1ccccc12 (stereo not given),i,i,i,i,i,i
Cc1ccccc1CCNCc1ccc(Br)cc1,i,?,i,?,-65,i
Cc1ccccc1CN1C(=O)CN=C(c2ccccc2)c2cc(Cl)ccc21,nt,?,nt,18µM,nt,i
COc1ccc(CN2CCN(C(=O)Cc3ccccc3)CC2)cc1OC,nt,i,nt,i,i,nt
Clc1ccc(C(Cn2ccnc2)OCc2csc3c(Cl)cccc23)c(Cl)c1 (stereo not given),i,23.1µM,?,13µM,-77.8,nt
O=C1NC(=O)C(=Cc2ccc(-c3cc(Cl)ccc3[N+](=O)[O-])o2)C(=O)N1,i,16.4µM,i,?,i,i
CC(C)OP(=O)(OC(C)C)C(Nc1ccccc1)c1cccc2c1OCO2 (stereo not given),i,?,?,?,i,i
C[C@H](CCC(=O)O)[C@H]1CC[C@@H]2[C@H]3CC[C@H]4C[C@@H](O)CC[C@@]4(C)[C@H]3CC[C@]21C,nt,nt,nt,nt,nt,i
COC(=O)C1=C(c2ccc(OCc3ccccc3)cc2)C[C@@H]2CC[C@H]1N2C(=O)NCc1ccc(N(C)C)cc1,i,?,?,?,i,i
O=C1Nc2ccccc2/C1=C/c1cnc[nH]1,i,?,i,18µM,i,i
CCOC(=O)c1ccccc1C(=O)OCC,i,i,nt,i,i,i
Cc1[nH]n(-c2ccccc2)c(=O)c1C(C[N+](=O)[O-])c1ccccc1Cl (stereo not given),i,20.6µM,i,29.1µM,i,i
CN1CCN(c2nc3ccccc3c(=O)n2-c2ccccc2)CC1,i,i,i,i,i,i
C=CCNc1nnc(Sc2ncccc2[N+](=O)[O-])s1,i,5.17µM,?,7.31µM,i,i
Cn1cc(C(=O)c2ccccc2)c2ccccc21,i,i,?,?,i,i
COC(=O)C1=C(c2ccc(OCc3ccccc3)cc2)C[C@@H]2CC[C@H]1N2C(=O)NCCCc1ccccc1,i,14.6µM,i,13µM,i,i
C[C@@H](Cc1ccc(OCC(=O)O)cc1)NC[C@H](O)c1cccc(Cl)c1,nt,i,nt,i,nt,i
CC(C)CN1Cc2cc(-c3cccc(F)c3)ccc2-n2nncc2C1,nt,?,nt,?,i,nt
COC(=O)C1=C(c2ccc(-c3ccccc3)c(F)c2)C[C@@H]2CC[C@H]1N2C(=O)NCc1cc(C)oc1C(F)(F)F,i,?,i,15µM,i,i
CCn1ccnc1CN1CCCC(C(=O)c2cc(C)c(OC)c(C)c2)C1 (stereo not given),i,?,?,20.6µM,i,i
CCSC(=O)Cl,nt,nt,nt,nt,nt,i
